{"source": "ChEMBL document CHEMBL4513216", "about": "“Probing the Open Global Health Chemical Diversity Library for Multistage-Active Starting Points for Next-Generation Antimalarials” (ACS Infect Dis, 2020)", "note": "Among all 69,000 compounds or so, about 8,600 (12%) showed an effect of 50% or more. The entries come from a sample that favours strong results as a whole.", "data": [{"tested_on": "Plasmodium berghei", "assay": "Screen against P. berghei liver stage (PbLuc), transformed with Luciferase, at 10uM", "assay_type": "functional, HepG2", "conditions": "tested at 10 uM", "units": {"INHIBITION": "%"}, "values": [{"compound": "CCOc1ccccc1NC(=O)N(CCO)Cc1ccsc1", "INHIBITION": -8.51}, {"compound": "CC1CN(Cc2ccc(C#N)cc2F)CCN1Cc1nccn1C", "note": "(stereo not given)", "INHIBITION": 11.433}, {"compound": "CCc1cnc(CN(C(C)=O)C2CCN(CCc3ccncc3)C2)o1", "note": "(stereo not given)", "INHIBITION": 42.9}, {"compound": "CN(C)[C@@H]1CN(Cc2ccoc2)C[C@@H]2CCCO[C@@H]21", "INHIBITION": 25.6}, {"compound": "Cc1cc(CN2C[C@@H](C)[C@@]3(CCN(CC(=O)N(C)C)C3=O)C2)oc1C", "INHIBITION": 51.2}, {"compound": "c1cnc(NCc2ncn3c2CN(Cc2cccnc2)CCC3)nc1", "INHIBITION": 36.1}, {"compound": "c1ccc2c(c1)CC(n1ccnc1-c1cc3n(n1)CCNC3)CO2", "note": "(stereo not given)", "INHIBITION": 43.9}, {"compound": "CNC(=O)CN1CCN(C(=O)c2ccn(C)c(=O)c2)CC1", "INHIBITION": -7.31}, {"compound": "COc1ccc(/C=C/CN2C[C@@H]3CC[C@H]2CN(S(=O)(=O)N(C)C)C3)cc1", "INHIBITION": 38.6}, {"compound": "Cc1ccccc1OCCC(=O)NC(C)c1nnc2n1CCCCC2", "note": "(stereo not given)", "INHIBITION": 28.8}, {"compound": "COc1ccc([C@@H]2CN(Cc3ccncc3)C[C@H]2c2cc[nH]n2)cc1", "INHIBITION": 39.3}, {"compound": "CCOc1ccc(S(=O)(=O)NC(=O)CC2CCCO2)cc1", "note": "(stereo not given)", "INHIBITION": -4.94}, {"compound": "O=c1cc(CNCc2ccc3c(c2)OCO3)nc2ccc(Br)cn12", "INHIBITION": 28}, {"compound": "Cc1ccc(C(=O)N2CCCCC2CNC(N)=O)cc1F", "note": "(stereo not given)", "INHIBITION": 44.3}, {"compound": "CCCS(=O)(=O)N1CCC(NC(=O)c2cc3ccccc3s2)CC1", "INHIBITION": 67.1}, {"compound": "COc1nn(C)c2c1CCCN(C(=O)c1cccn1C)C2", "INHIBITION": 8.67}, {"compound": "NC(=O)COc1ccc(CNCc2c(F)cccc2F)cc1", "INHIBITION": 31.1}, {"compound": "O=C(c1ccc[nH]1)N1CCCC2(CCCN2Cc2cccnc2)C1", "note": "(stereo not given)", "INHIBITION": 12.1}, {"compound": "CCCS(=O)(=O)N1C[C@H](N(C)Cc2ccco2)[C@@H]2OCCC[C@@H]21", "INHIBITION": 40.4}, {"compound": "Cc1nc(N2CCN(C(=O)CC3CCCC3)CC2)c2cnn(C)c2n1", "INHIBITION": 0.0944}, {"compound": "Cc1ncc(CN2CCN(C(=O)N(C)C)[C@@H]3CS(=O)(=O)C[C@@H]32)cn1", "INHIBITION": 31.6}, {"compound": "CCS(=O)(=O)NC[C@]12COC[C@H]1CN(Cc1cccnc1)C2", "INHIBITION": 24.9}, {"compound": "CSCc1cc(F)ccc1CNCc1ncc[nH]1", "INHIBITION": 63.3}, {"compound": "Cc1cc(C)n(CC2CN(CCOc3ccccc3F)CCO2)n1", "note": "(stereo not given)", "INHIBITION": 9.14}, {"compound": "CN(C)C1(C(=O)NC2CCC(Oc3ccccc3C#N)CC2)CCC1", "note": "(stereo not given)", "INHIBITION": 67.4}, {"compound": "CCCc1cncnc1N1CCC(NCCc2nc(O)cc(O)n2)CC1", "INHIBITION": 8.23}, {"compound": "Cc1nc(C2CCNCC2)cc(N(C)Cc2cc3cc(F)ccc3[nH]2)n1", "INHIBITION": 33.5}, {"compound": "O=C(c1ccncc1F)N1CCc2ncnc(-c3ccncc3)c2CC1", "INHIBITION": -7.39}, {"compound": "O=C(Nc1ccccc1)[C@H]1C[C@H]2CN(Cc3cccnc3)C[C@@H]1O2", "INHIBITION": 59}, {"compound": "O=C(NCCN1CCC(c2cccs2)CC1)c1ccc(F)cc1Cl", "INHIBITION": 56.6}]}]}
